According to PubChem BioAssay (NCATS):
Records with an inconclusive call do not appear. A call without a number means that no potency is given here. Activity calls are given as the source filed them. The call rests on the fitted dose curve; in most records, active means well fitted curve in the direction sought with a large enough effect; inconclusive means small, poorly fitted or top-dose-only effect, or another doubt; inactive means no such curve, though single readings can be large; an effect the other way counts as inactive or inconclusive.

Test: Cellular Toxicity (caspase-3) HepG2 (AID 654);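 further: cells exposed to compound for 16 hours before reading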
Conditions: HepG2 caspase-3 activation, luminescence; series mostly up to 92.2 µM
Summary of the method: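 Concentration-response AC50 values reflect caspase-3/7 induction in HepG2 cells after 16 hours of compound exposure, quantified by luminescence from liberated aminoluciferin and referenced to 100 uM tamoxifen as full stimulation.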

SMILES | Potency
O=C(O)c1cc(O)c(O)c(O)c1 | inactive
CC(C)NCC(O)COc1cccc2ccccc12 (centres undefined) | inactive
O=c1cc(-c2ccccc2)oc2ccccc12 | inactive

Test: Cellular Toxicity (caspase-3) Jurkat (AID 655);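 further: cells exposed to compound for 16 h at 37 °C before reading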
Conditions: Jurkat caspase-3 activation, luminescence; series mostly up to 92.2 µM
Summary of the method: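 Luminescent Caspase-Glo 3/7 read-out (20 min, room temperature) after 16 h compound treatment at 37 C of 5000 Jurkat cells per well. AC50 derived by Hill-equation fitting, scaled between DMSO basal and 100 uM tamoxifen stimulation.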

SMILES | Potency
O=C(O)c1cc(O)c(O)c(O)c1 | inactive
CC(C)NCC(O)COc1cccc2ccccc12 (centres undefined) | inactive
O=c1cc(-c2ccccc2)oc2ccccc12 | inactive

Test: Cellular Toxicity (caspase-3) HUV-EC-C (AID 656)
Conditions: HUV-EC-C cells, caspase-3 activation (apoptosis), vehicle = 0, 100 µM tamoxifen = 100%; series mostly up to 92.2 µM
Summary of the method: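 Luminescent Caspase-Glo 3/7 readout after 16 h, 37 °C compound exposure of HUV-EC-C endothelial cells, 1000 per well, complete medium. AC50 derived by Hill fitting, with DMSO as baseline and 100 uM tamoxifen as full activation.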

SMILES | outcome
O=C(O)c1cc(O)c(O)c(O)c1 | inactive
CC(C)NCC(O)COc1cccc2ccccc12 (centres undefined) | inactive
O=c1cc(-c2ccccc2)oc2ccccc12 | inactive

Test: Cellular Toxicity (caspase-3) SHSY5Y (AID 657)
Conditions: SH-SY5Y caspase-3 activation, DMSO zero, 10 µM staurosporine = 100%; series mostly up to 91.7 µM
Summary of the method: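 Luminescent Caspase-Glo 3/7 read-out, 1 hr room temperature, follows 16 hours of compound treatment of SH-SY5Y cells at 37 °C. Normalization: DMSO basal, 10 uM staurosporine as 100%; AC50 values from Hill-equation concentration-response fits.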

SMILES | outcome
O=C(O)c1cc(O)c(O)c(O)c1 | inactive
CC(C)NCC(O)COc1cccc2ccccc12 (centres undefined) | inactive
O=c1cc(-c2ccccc2)oc2ccccc12 | inactive

Test: Cellular Toxicity (caspase-3) BJ (AID 658)
Conditions: BJ fibroblasts, luminescence, normalized: DMSO 0%, staurosporine 100%; series mostly up to 91.7 µM
Summary of the method: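 qHTS, BJ fibroblasts, 1000 cells/well; 5 hr preincubation, 16 hr compound, 37 °C; Caspase-Glo 3/7 reagent, 1 hr RT; luminescence. DMSO = 0%, 10 uM staurosporine = 100%. Hill-equation AC50.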

SMILES | outcome
O=C(O)c1cc(O)c(O)c(O)c1 | inactive
CC(C)NCC(O)COc1cccc2ccccc12 (centres undefined) | inactive
O=c1cc(-c2ccccc2)oc2ccccc12 | inactive

Test: Cellular Toxicity (caspase-3) MRC-5 (AID 659)
Conditions: MRC-5 cells, luminescence, normalized: DMSO 0%, 10 µM staurosporine 100%; series mostly up to 91.7 µM
Summary of the method: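 MRC-5 fibroblasts, 1500/well; 16 h cpd, 37 °C; Caspase-Glo 3/7, 1 h RT; lumi read. Norm: DMSO = 0%, 10 uM staurosporine = 100%. Hill-fit AC50 from qHTS conc-response.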

SMILES | outcome
O=C(O)c1cc(O)c(O)c(O)c1 | inactive
CC(C)NCC(O)COc1cccc2ccccc12 (centres undefined) | inactive
O=c1cc(-c2ccccc2)oc2ccccc12 | inactive

Test: Cellular Toxicity (caspase-3) Mesangial (AID 660);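 further: combined caspase 3 and 7 activity read by Caspase-Glo luminescence; cells exposed to compound for 16 h before the caspase read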
Conditions: mesangial cells; Potency: caspase-3 activation; series mostly up to 91.7 µM
Summary of the method: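 AC50 values come from Hill-equation fits of caspase 3/7 activation, measured as Caspase-Glo luminescence in human glomerular mesangial cells exposed to compound for 16 h at 37 °C; 100% set by 100 uM tamoxifen.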

SMILES | Potency
O=C(O)c1cc(O)c(O)c(O)c1 | inactive
CC(C)NCC(O)COc1cccc2ccccc12 (centres undefined) | inactive
O=c1cc(-c2ccccc2)oc2ccccc12 | inactive

Test: Cellular Toxicity (caspase-3) SK-N-SH (AID 661)
Conditions: SK-N-SH caspase-3 activation, qHTS; series mostly up to 91.7 µM
Summary of the method: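 Apoptosis readout in SK-N-SH neuroblastoma: Caspase-Glo 3/7 luminescence following 16 hr treatment in complete culture medium. Normalization used DMSO and 10 uM staurosporine controls.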

SMILES | Potency
O=C(O)c1cc(O)c(O)c(O)c1 | inactive
CC(C)NCC(O)COc1cccc2ccccc12 (centres undefined) | inactive
O=c1cc(-c2ccccc2)oc2ccccc12 | inactive
